# Activity calls are given as the source filed them. Rule for the calls: active = hit-call score of the fitted dose curve at least 0.9, where 1 is the maximum; inactive = score below 0.9.
# Columns and labels:
# [1] = read-out: serum amyloid A (SAA), SAA1 (gene 6288); assay: BSK_CASM3C_SAA: BioMAP Diversity Plus: CASM3C Assay for serum amyloid A (SAA) Biomarker Activity (AID 2283049); conditions: primary human coronary artery smooth muscle cells; actives raise or lower the signal
# [2] = BSK_CASM3C_SRB: Viability Assessment in the BioMAP Diversity Plus: CASM3C Assay (AID 2283050); conditions: primary human coronary artery smooth muscle cells;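 note: cells exposed to compound for 24 h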
# [3] = read-out: Thrombomodulin, THBD (gene 7056); assay: BSK_CASM3C_Thrombomodulin: BioMAP Diversity Plus: CASM3C Assay for Thrombomodulin Biomarker Activity (AID 2283051); conditions: primary human coronary artery smooth muscle cells; actives raise or lower the signal;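 note: thrombomodulin protein level measured by ELISA 24 h after dosing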
# [4] = read-out: Tissue Factor, F3 (gene 2152); assay: BSK_CASM3C_TissueFactor: BioMAP Diversity Plus: CASM3C Assay for Tissue Factor Biomarker Activity (AID 2283052); conditions: primary human coronary artery smooth muscle cells; actives raise or lower the signal;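 note: cell surface tissue factor protein level read by ELISA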
# [5] = read-out: Interferon-gamma inducible Protein 10 (IP10), CXCL10 (gene 3627); assay: BSK_hDFCGF_IP10: BioMAP Diversity Plus: hDFCGF Assay for Interferon-gamma inducible Protein 10 (IP10) Biomarker Activity (AID 2283053); conditions: primary human foreskin fibroblasts; actives raise or lower the signal
# In short: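 Chemical-treated human skin fibroblasts (primary) were sampled at 24 h for IP-10 by ELISA. Both increases and decreases relative to DMSO were scored.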
# [6] = read-out: Urokinase-type plasminogen activator receptor (uPAR), PLAUR (gene 5329); assay: BSK_CASM3C_uPAR: BioMAP Diversity Plus: CASM3C Assay for Urokinase-type plasminogen activator receptor (uPAR) Biomarker Activity (AID 2283054); conditions: primary human coronary artery smooth muscle cells; actives raise or lower the signal;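 note: cell-surface uPAR protein level quantified by ELISA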
# [7] = read-out: Vascular cell adhesion molecule 1 (VCAM1), VCAM1 (gene 7412); assay: BSK_CASM3C_VCAM1: BioMAP Diversity Plus: CASM3C Assay for Vascular cell adhesion molecule 1 (VCAM1) Biomarker Activity (AID 2283055); conditions: primary human coronary artery smooth muscle cells; actives raise or lower the signal;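 note: VCAM-1 protein level quantified by ELISA on the cells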
# [8] = read-out: Collagen III, COL3A1 (gene 1281); assay: BSK_hDFCGF_CollagenIII: BioMAP Diversity Plus: hDFCGF Assay for Collagen III Biomarker Activity (AID 2283056); conditions: primary human foreskin fibroblasts; actives raise or lower the signal
# In short: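 ELISA read-out of collagen III from human skin fibroblast cultures sampled 24 h post-dosing. Values were derived by bidirectional fitting relative to the DMSO vehicle control.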
# [9] = read-out: Epidermal growth factor receptor (EGFR), EGFR (gene 1956); assay: BSK_hDFCGF_EGFR: BioMAP Diversity Plus: hDFCGF Assay for Epidermal growth factor receptor (EGFR) Biomarker Activity (AID 2283057); conditions: primary human foreskin fibroblasts; actives raise or lower the signal
# In short: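 Cell-based multiplexed assay in primary human foreskin fibroblasts. EGFR is read by ELISA 24 h after treatment and compared with DMSO controls.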
# [10] = read-out: Interleukin-8 (IL8), CXCL8 (gene 3576); assay: BSK_hDFCGF_IL8: BioMAP Diversity Plus: hDFCGF Assay for Interleukin-8 (IL8) Biomarker Activity (AID 2283058); conditions: primary human foreskin fibroblasts; actives raise or lower the signal
# In short: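 Cells used are human skin primary fibroblasts. Chemical is added, cultures run 24 h, then IL-8 is quantified by ELISA, and gain or loss versus DMSO control is fitted in both directions.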
# [11] = BSK_hDFCGF_Proliferation: Cell Proliferation Assessment in the BioMAP Diversity Plus: hDFCGF Assay (AID 2283059); conditions: primary human foreskin fibroblasts;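 note: curves fitted for both rise and fall of signal versus DMSO baseline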
# In short: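 Total protein read at 560 nm after 0.1% SRB staining of TCA-fixed human skin fibroblasts, […]. Activity is fitted in both directions relative to DMSO as baseline.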
# [12] = read-out: Macrophage colony-stimulating factor (MCSF), CSF1 (gene 1435); assay: BSK_hDFCGF_MCSF: BioMAP Diversity Plus: hDFCGF Assay for Macrophage colony-stimulating factor (MCSF) Biomarker Activity (AID 2283060); conditions: primary human foreskin fibroblasts; actives raise or lower the signal
# In short: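 Primary human foreskin fibroblasts dosed with chemical; 24 h later, M-CSF quantified by ELISA; curves fitted in both directions vs DMSO negative control.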
# [13] = BSK_hDFCGF_SRB: Viability Assessment in the BioMAP Diversity Plus: hDFCGF Assay (AID 2283061); conditions: primary human foreskin fibroblasts;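 note: cells exposed to compound for 24 h before the read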
# In short: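 Readout is SRB absorbance at 560 nm, reflecting total protein in parallel cultures of human foreskin fibroblasts harvested 24 h after chemical dosing. Activity was fitted bidirectionally relative to DMSO.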
# [14] = read-out: TIMP metallopeptidase inhibitor 1 (TIMP1), TIMP1 (gene 7076); assay: BSK_hDFCGF_TIMP1: BioMAP Diversity Plus: hDFCGF Assay for TIMP metallopeptidase inhibitor 1 (TIMP1) Biomarker Activity (AID 2283062); conditions: primary human foreskin fibroblasts; actives raise or lower the signal
# In short: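 Human skin fibroblasts (primary), hDFCGF system; compound exposure 24 h; TIMP-1 by ELISA; bidirectional fit vs DMSO negative control; overt cytotoxicity by SRB in parallel wells.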
# [15] = read-out: Monokine induced gamma interferon (MIG), CXCL9 (gene 4283); assay: BSK_hDFCGF_MIG: BioMAP Diversity Plus: hDFCGF Assay for Monokine induced gamma interferon (MIG) Biomarker Activity (AID 2283063); conditions: primary human foreskin fibroblasts; actives raise or lower the signal
# In short: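 Chemicals were added to primary human foreskin fibroblast cultures, which were sampled 24 h later. MIG levels were then quantified by ELISA and responses fitted in both directions relative to DMSO.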
# [16] = read-out: Matrix Metallopeptidase 1 (MMP1), MMP1 (gene 4312); assay: BSK_hDFCGF_MMP1: BioMAP Diversity Plus: hDFCGF Assay for Matrix Metallopeptidase 1 (MMP1) Biomarker Activity (AID 2283064); conditions: primary human foreskin fibroblasts; actives raise or lower the signal
# In short: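 MMP1 levels quantified by ELISA 24 h after dosing human dermal fibroblast cultures, with parallel SRB total-protein staining for overt cytotoxicity. Data fitted in both directions against DMSO baseline.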
# [17] = read-out: Vascular cell adhesion molecule 1 (VCAM1), VCAM1 (gene 7412); assay: BSK_hDFCGF_VCAM1: BioMAP Diversity Plus: hDFCGF Assay for Vascular cell adhesion molecule 1 (VCAM1) Biomarker Activity (AID 2283065); conditions: primary human foreskin fibroblasts; actives raise or lower the signal;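 for AC50: VCAM-1 protein level quantified by ELISA after 24 h chemical exposure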
# In short: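 Human foreskin fibroblast primary cells, chemical exposure 24 h; VCAM-1 by ELISA; bidirectional fit, DMSO = negative control/baseline.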
# [18] = read-out: Plasminogen activator inhibitor-1 (PAI1), SERPINE1 (gene 5054); assay: BSK_hDFCGF_PAI1: BioMAP Diversity Plus: hDFCGF Assay for Plasminogen activator inhibitor-1 (PAI1) Biomarker Activity (AID 2283066); conditions: primary human foreskin fibroblasts; actives raise or lower the signal
# In short: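 Human skin fibroblast cultures receive chemical for 24 h before PAI-1 is measured by ELISA; signal changes are fitted bidirectionally against DMSO-treated wells.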
# [19] = read-out: Intercellular Adhesion Molecule 1 (ICAM1), ICAM1 (gene 3383); assay: BSK_KF3CT_ICAM1: BioMAP Diversity Plus: KF3CT Assay for Intercellular Adhesion Molecule 1 (ICAM1) Biomarker Activity (AID 2283067); conditions: primary human keratinocytes with fibroblasts; actives raise or lower the signal
# In short: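 ICAM-1 levels are measured by ELISA 24 h after dosing a primary human co-culture of keratinocytes and foreskin fibroblasts. Activity in either direction is fitted relative to DMSO vehicle.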
# [20] = read-out: Interferon-gamma inducible Protein 10 (IP10), CXCL10 (gene 3627); assay: BSK_KF3CT_IP10: BioMAP Diversity Plus: KF3CT Assay for Interferon-gamma inducible Protein 10 (IP10) Biomarker Activity (AID 2283068); conditions: primary human keratinocytes with fibroblasts; actives raise or lower the signal
# In short: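 Human keratinocyte plus foreskin fibroblast primary co-culture exposed to test chemical for 24 h; IP-10 measured by ELISA. Concentration-response fitted bidirectionally against DMSO control as baseline.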
smiles,measurement,setting,value
CCNc1nc(NC(C)(C)C)nc(SC)n1,outcome,[1],inactive
same,outcome,[2],inactive
same,outcome,[3],inactive
same,outcome,[4],inactive
same,outcome,[5],inactive
same,outcome,[6],inactive
same,outcome,[7],inactive
same,outcome,[8],inactive
same,outcome,[9],inactive
same,outcome,[10],inactive
same,outcome,[11],inactive
same,outcome,[12],inactive
same,outcome,[13],inactive
same,outcome,[14],inactive
same,outcome,[15],inactive
same,outcome,[16],inactive
same,outcome,[17],inactive
same,outcome,[18],inactive
same,outcome,[19],inactive
same,outcome,[20],inactive
CC1(C)Cc2cccc(O)c2O1,outcome,[1],inactive
same,outcome,[2],inactive
same,outcome,[3],inactive
same,outcome,[4],inactive
same,outcome,[5],inactive
same,outcome,[6],inactive
same,outcome,[7],inactive
same,outcome,[8],inactive
same,outcome,[9],inactive
same,outcome,[10],inactive
same,outcome,[11],inactive
same,outcome,[12],inactive
same,outcome,[13],inactive
same,outcome,[14],inactive
same,outcome,[15],inactive
same,outcome,[16],inactive
same,outcome,[17],inactive
same,outcome,[18],inactive
same,outcome,[19],inactive
same,outcome,[20],inactive
CCOP(=S)(OCC)SCSP(=S)(OCC)OCC,outcome,[1],inactive
same,outcome,[2],inactive
same,outcome,[3],inactive
same,outcome,[4],inactive
same,AC50,[5],13.9 µM (active)
same,outcome,[6],inactive
same,outcome,[7],inactive
same,AC50,[8],10 µM (active)
same,outcome,[9],inactive
same,outcome,[10],inactive
same,AC50,[11],31.6 µM (active)
same,outcome,[12],inactive
same,outcome,[13],inactive
same,outcome,[14],inactive
same,outcome,[15],inactive
same,outcome,[16],inactive
same,outcome,[17],inactive
same,outcome,[18],inactive
same,outcome,[19],inactive
same,outcome,[20],inactive
O=C1C2(Cl)C3(Cl)C4(Cl)C(Cl)(Cl)C5(Cl)C3(Cl)C1(Cl)C5(Cl)C24Cl (centres undefined),AC50,[1],23.3 µM (active)
same,AC50,[2],24 µM (active)
same,AC50,[3],33.6 µM (active)
same,AC50,[4],19.3 µM (active)
same,AC50,[5],4.03 µM (active)
same,AC50,[6],18 µM (active)
same,AC50,[7],29 µM (active)
same,AC50,[8],3.46 µM (active)
same,AC50,[9],2.09 µM (active)
same,AC50,[10],14.3 µM (active)
same,AC50,[11],1.42 µM (active)
same,AC50,[12],21.9 µM (active)
same,AC50,[13],16.4 µM (active)
same,AC50,[14],30 µM (active)
same,AC50,[15],31 µM (active)
same,AC50,[16],19.3 µM (active)
same,AC50,[17],4.35 µM (active)
same,AC50,[18],8.81 µM (active)
same,AC50,[19],33 µM (active)
O=Cc1cccc(Oc2ccccc2)c1,outcome,[1],inactive
same,outcome,[2],inactive
same,outcome,[3],inactive
same,outcome,[4],inactive
same,outcome,[5],inactive
same,outcome,[6],inactive
same,outcome,[7],inactive
same,outcome,[8],inactive
same,outcome,[9],inactive
same,outcome,[10],inactive
same,outcome,[11],inactive
same,outcome,[12],inactive
same,outcome,[13],inactive
same,outcome,[14],inactive
same,outcome,[15],inactive
same,outcome,[16],inactive
same,outcome,[17],inactive
same,outcome,[18],inactive
same,outcome,[19],inactive
same,outcome,[20],inactive
O=[N+]([O-])c1ccc2c3c(cccc13)CC2,outcome,[1],inactive
same,outcome,[2],inactive
same,outcome,[3],inactive
same,outcome,[4],inactive
same,outcome,[5],inactive
same,outcome,[6],inactive
same,outcome,[7],inactive
same,outcome,[8],inactive
same,outcome,[9],inactive
same,outcome,[10],inactive
same,AC50,[11],27.7 µM (active)
same,AC50,[12],10.6 µM (active)
same,outcome,[13],inactive
same,outcome,[14],inactive
same,outcome,[15],inactive
same,outcome,[16],inactive
same,outcome,[17],inactive
same,outcome,[18],inactive
same,outcome,[19],inactive
same,outcome,[20],inactive

# From PubChem BioAssay (EPA / NIEHS)
